Lmaj promast: reduces viability of Leishmania major promastigotes; resazurin fluorescence viability; inhibition, % at 10 µM; hit rate 9% among 200,000; AID 1063; in the data active = inhibition above about 50%;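 note: promastigotes grown with compound for 44 hours at 28 °C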
INS promoter inh: TRM-6 insulin promoter activity inhibition; inhibition, % at 2 µM; TRM-6 cells (human fetal islet line), insulin promoter-eGFP reporter, imaging; reporter expression induced with tamoxifen; hit rate 0.9% among 130,000;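 active = inhibition above the mean plus 3 SD, with well images judged a real hit on visual review, cut at about 60% in these data, passing the limit was not always enough; inconclusive = inhibition over the cutoff but images rejected on review; inactive = inhibition not above the cutoff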
WT yeast gro inh: growth inhibition of WT yeast, mitochondrial fusion screen; mitochondrial fusion phenotypic screen, WT strain; inhibition, % at 10 µM; hit rate 2.1% among 190,000; AID 1362; in the data active = inhibition above about 58%; tested in S. cerevisiae
Autophagy HCS: autophagy modulation, high-content screen. MEF GFP-LC3 puncta imaging; test concentration mostly 10 µM. calls only at 10 µM (by protocol). hit rate 0.98% among 190,000;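 active = percentage of spot-positive cells more than 3 SD above its plate mean, without a fluorescence outlier flag or 80% toxicity; inconclusive = no clear call, values can overlap the other calls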
Ins promoter up: MIN6 insulin promoter up-regulation; MIN6 insulin promoter-GFP reporter, high-content imaging; active compounds read high; z-score at 5 µM; hit rate 0.3% among 190,000;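 active = z-score above 3 at 5 µM with at least 500 cells counted in the well; inconclusive = wells under 500 cells, flagged as cytotoxic or low count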
Of the large screens only hits and unclear results are named; the others gave an inactive call; ! = not active in a repeat. Rows were chosen to be rich in hits. Some 11% of all compounds tested hit in one or more screens of this group.

COc1ccc(C(=O)C(CCC(CNC(C)(C)C)C(=O)c2ccc(OC)cc2)CNC(C)(C)C)cc1 (stereo not drawn)	Lmaj promast 100, Ins promoter up inconclusive (no result: INS promoter inh)
Cc1ccccc1/C=C\c1nc2ccccc2c(=O)[nH]1	none (no result: INS promoter inh)
CCCCCNCc1ccc(Br)cc1	Lmaj promast 87 (no result: INS promoter inh)
Cc1ccc(-c2nnc(SCc3ccc(C#N)cc3)n2Cc2ccco2)cc1	Lmaj promast 66
CCCc1nc2ccccc2c2nc(N)nn12	INS promoter inh 86.7
O=C(CNCCC1=CCCCC1)Nc1ccccc1N1CCCCC1	Lmaj promast 97.4
Cc1cc(C)c2nc(SCC#N)cc(C)c2c1	none
COc1ccc(-c2n[nH]c(=S)n2-c2ccc3c(c2)OCCO3)cc1OC	Lmaj promast 88
Cc1ccc(NC(=O)CN2CCN(CCN=CC3=C(O)CC(c4ccc(C)cc4)CC3=O)CC2)cc1 (stereo not drawn)	none (no result: INS promoter inh, Ins promoter up)
Cc1ccc(CNc2ncc(-c3ccc4c(c3)OCO4)n2C)cc1	Lmaj promast 88 (no result: Ins promoter up)
Cc1nn(-c2ccccc2)c2c1C(c1ccc(O)c(O)c1)N1C(=N2)C(Nc2ccccc2)=Nc2ccccc21 (stereo not drawn)	Lmaj promast 90, Autophagy HCS active
O=C(C1COc2ccccc2O1)N1CCN(Cc2ccc3c(c2)OCO3)CC1 (stereo not drawn)	Lmaj promast 89 (no result: INS promoter inh)
CCOC(=O)C1(Cc2ccccc2C(F)(F)F)CCN(C2CCC2)CC1	Lmaj promast 60.8 (no result: Ins promoter up)
COc1ccc(CN(C(=S)Nc2ccccc2)C2CC(=O)N(c3ccc(F)cc3)C2=O)cc1 (stereo not drawn)	Lmaj promast 91.4
CCCc1nnc(NC(=O)C2CCCO2)s1 (stereo not drawn)	none
O=C(c1ccco1)N(CCO)Cc1cc2cc3c(cc2[nH]c1=O)OCO3	none
COc1ccccc1N1CCN(C(=O)c2sc3nc(-c4ccc(F)cc4)cn3c2C)CC1	none (no result: INS promoter inh)
CC(C)(C)C(=O)NC(Nc1cccc2cccnc12)C(Cl)(Cl)Cl (stereo not drawn)	Lmaj promast 55.3 (no result: INS promoter inh)
Cc1ccc(COc2ccsc2C(=O)NNC(N)=S)cc1	none (no result: INS promoter inh)
COCCN1CCN(Cc2cn(C)nc2-c2ccc(Oc3ccccc3)cc2)CC1	none (no result: Lmaj promast, INS promoter inh, WT yeast gro inh, Autophagy HCS)
Cc1ccc(C(=O)OCC(=O)c2c[nH]c3ccccc23)cc1NC(=O)c1ccco1	Lmaj promast 69 (no result: INS promoter inh)
CCOC(=O)c1c(-c2ccc(C)cc2)csc1NC(=O)C1CCCO1 (stereo not drawn)	WT yeast gro inh 58
CC(C)N(C(=O)CSc1nnc(-c2cc3ccccc3cc2O)n1Cc1ccco1)C(C)C	Lmaj promast 54
COc1cccc(OCC(=O)Nc2cc(Cl)ccc2Oc2ccccc2)c1	Lmaj promast 95
CCOC(=O)c1[nH]c2ccc(OC)cc2c1NC(=S)N1CCN(c2ccccn2)CC1	Lmaj promast 53.8 (no result: INS promoter inh)
CC1(c2ccccc2)NC(=O)N(Cc2ccc([N+](=O)[O-])cc2)C1=O (stereo not drawn)	none (no result: INS promoter inh)
O=[N+]([O-])c1cc(/C=N/Nc2nc(N3CCCCC3)nc(N3CCCCC3)n2)ccc1O	none
COc1ccc(S(=O)(=O)N2CCN(C3Cc4ccccc4C3)CC2)cc1	Lmaj promast 97 (no result: Ins promoter up)
Cc1ccc(S(=O)(=O)N/N=C/c2cccc3nccnc23)cc1	none (no result: Lmaj promast, INS promoter inh, WT yeast gro inh, Autophagy HCS)
Cc1nn(C)c(C)c1NC(=O)c1ccc(Cl)cc1	none
CNC(=O)C1C2C=CC3(O2)C1C(=O)N(CCOC)C3C(=O)NCc1ccc(OC)cc1 (stereo not drawn)	none (no result: Ins promoter up)
Cc1csc(=N)n1-c1ccc(Cl)cc1	INS promoter inh 91
C/C(=C\C(=O)c1ccc(Cl)s1)N(C)C	none (no result: INS promoter inh)
O=C(Oc1ccccc1O)c1cccc2ccccc12	none (no result: INS promoter inh)
c1ccc2c(c1)OCC(c1csc3ncnc(N4CCCC4)c13)O2 (stereo not drawn)	none (no result: INS promoter inh, Ins promoter up)
CC(CCc1ccccc1)NC(=O)Cc1cccs1 (stereo not drawn)	none (no result: INS promoter inh)
Cc1ccc(C(=O)c2cn(-c3ccc(F)c(Cl)c3)nn2)cc1	none (no result: Ins promoter up)
O=C(CNS(=O)(=O)c1ccccc1Br)OCC(=O)N1CCc2ccccc21	none
Cc1cccc2sc(N(CCCN(C)C)C(=O)c3ccc(Cl)s3)nc12	none
COc1ccc(NS(=O)(=O)c2cc(NC(=O)C3CC3)ccc2N2CCOCC2)cc1	none (no result: INS promoter inh)
CCc1c(C)nc2cc(-c3cc(OC)cc(OC)c3)nn2c1N1CCCC1	none (no result: INS promoter inh)
CCOC(=O)c1c(NC(=O)CSc2ncnc3ccccc23)sc(C(C)=O)c1C	Lmaj promast 80
O=C(CNc1ccccc1)NN=C1CCCC1	none
CN1CCN(CCCN2c3ccccc3Sc3ccc(C(F)(F)F)cc32)CC1	Lmaj promast 86, WT yeast gro inh 93!
CNC(=O)COC(=O)/C=C/c1c(C)nn(-c2ccccc2)c1C	none
Cc1cnc(CN2CCCC(C(=O)c3ccc4c5c(cccc35)CC4)C2)[nH]1 (stereo not drawn)	Lmaj promast 99, Autophagy HCS active (no result: INS promoter inh)
O=C(C1COc2ccccc2O1)N1CCCC1 (stereo not drawn)	none
COc1ccc(NC(=O)CCSc2ccc(C)cc2)cc1S(=O)(=O)Nc1ccccc1Cl	Lmaj promast 88 (no result: INS promoter inh)
CCC(C)NC(=O)COC(=O)Cc1sc(N)nc1-c1ccc(C)cc1 (stereo not drawn)	none
CC(C)N1CCC(N2CCN(Cc3cnc(-c4ccccc4)s3)CC2CCO)CC1 (stereo not drawn)	none (no result: INS promoter inh)
CCC(=O)N(Cc1ccco1)c1nc(-c2ccc(OC)cc2)cs1	none (no result: Ins promoter up)
Cc1ccc2[nH]c3c(c2c1)CN(C(=O)CN1CCN(c2cccc(C)c2C)CC1)CC3	Lmaj promast 65.9
NC(=O)CSc1cn(Cc2ccccc2)c2ccccc12	none
Cc1cc(C)nc(NS(=O)(=O)c2ccc(N/C=C/C(=O)c3ccc(Cl)c(Cl)c3)cc2)n1	none
Cc1noc(C(=O)Nc2cccc(O)c2)c1Cl	none (no result: Lmaj promast, INS promoter inh, WT yeast gro inh, Autophagy HCS)
CN(C)c1nnnn1-c1ccc(Oc2ncc(C(F)(F)F)cc2Cl)cc1	none
COc1ccc(-n2cc(CNC3CCC(O)CC3)c(-c3cccc(F)c3)n2)cc1 (stereo not drawn)	Lmaj promast 84 (no result: INS promoter inh)
O=C(CS)Nc1ccc2ccccc2c1	none (no result: Lmaj promast, INS promoter inh, WT yeast gro inh, Autophagy HCS)
Cc1cc2ncn(C(=O)N3CCCCCC3)c2cc1C	none
CCCCCN1N=C(C)CC1=O	INS promoter inh 67
Cc1ccc(NC(=S)N(CCCN2CCN(C)CC2)Cc2cccs2)cc1C	Autophagy HCS active (no result: INS promoter inh)
O=C(Nc1cccc(Cl)c1N1CCCC1)c1ccc(Br)o1	WT yeast gro inh 68
c1ccc(C(c2ccccc2)c2noc(CN3CCN(CC4CC4)CC3)n2)cc1	Lmaj promast 55.1 (no result: INS promoter inh)
COc1ccc(S(=O)(=O)N2CCC(N3CCN(Cc4ccccc4)CC3)CC2)cc1	Lmaj promast 87
Cc1ccc(S(=O)(=O)N2CCC(C)CC2)c([N+](=O)[O-])c1	none (no result: INS promoter inh)
